TbPYK inhibitor: blocks Trypanosoma brucei pyruvate kinase | Q57TT1 | TbPYK enzyme, Kinase-Glo Plus ATP luminescence, 45 min | Potency, µM (highest dose often 76.8 µM), without a hit: top-dose activity, negative = inhibition, actives largely listed as inhibitors | 410,000 tested, 0.12% active; active means well fitted curve in the direction sought with a large enough effect; inconclusive means small, poorly fitted or top-dose-only effect, or another doubt; inactive means no such curve, though single readings can be large; an effect the other way counts as inactive or inconclusive; further: potency means the concentration at half of the fitted maximal effect; on the % scale 0 is the no-effect control and ±100 the full control effect; nearly all actives have a fitted effect of over 50% in size
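Assay buffer: 50 mM TEA pH 7.2, 100 mM KCl, 10 mM MgCl2, 0.05% BSA, 0.01% Tween-20. Pyruvate kinase from T. brucei plus substrate met compound, then ADP (130 uM final). Luminescence was read post 45 min RT.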
LmPK inh: LmPK (Leishmania mexicana) enzyme inhibition; Potency, µM (highest dose often 57.5 µM), for inactives: at the top dose activity change, negative = inhibition, most hits filed as inhibitors; 290,000 tested, 0.37% active; Q27686; purified LmPK, Kinase-Glo ATP luminescence, 1 h; AID 1721; active means well fitted curve in the direction sought with a large enough effect; inconclusive means small, poorly fitted or top-dose-only effect, or another doubt; inactive means no such curve, though single readings can be large; an effect the other way counts as inactive or inconclusive; further: potency means the concentration at half of the fitted maximal effect; on the % scale 0 is the no-effect control and ±100 the full control effect
Target sequence (Q27686 whole entry, looked up): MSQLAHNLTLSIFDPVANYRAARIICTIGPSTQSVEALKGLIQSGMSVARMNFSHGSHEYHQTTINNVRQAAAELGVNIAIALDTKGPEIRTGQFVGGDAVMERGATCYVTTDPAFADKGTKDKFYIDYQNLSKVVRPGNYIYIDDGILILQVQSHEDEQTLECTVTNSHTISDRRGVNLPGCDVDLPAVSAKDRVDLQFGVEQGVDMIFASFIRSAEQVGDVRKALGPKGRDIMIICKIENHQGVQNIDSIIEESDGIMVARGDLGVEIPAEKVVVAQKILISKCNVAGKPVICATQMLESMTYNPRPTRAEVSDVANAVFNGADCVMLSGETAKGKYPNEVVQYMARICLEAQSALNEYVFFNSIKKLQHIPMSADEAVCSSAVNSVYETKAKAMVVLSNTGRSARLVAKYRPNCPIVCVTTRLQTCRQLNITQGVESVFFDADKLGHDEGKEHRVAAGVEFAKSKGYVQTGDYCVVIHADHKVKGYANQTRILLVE
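qHTS format; LmPK 0.1 nM; substrates PEP 0.5 mM and ADP 0.1 mM. One-hour room-temperature incubation, then coupled luciferase luminescence; 0.5 nM enzyme wells mark activation.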
Shiga toxin inh: Shiga toxin inhibition; inhibition, % at 38.7 µM; Vero cells, Shiga toxin protein synthesis inhibition reporter; 290,000 tested, 9.2% active; in the data active means inhibition mostly above about 28%, no sharp cut-off; inactive means mostly below about 43%; further: 0% is about no effect
NS1 inh: influenza NS1 inhibition; Potency, µM (titrated, usually from 46.1 µM), for the others: at the top dose activity, positive = more growth; 270,000 tested, 0.4% active; further: potency means the concentration at half of the fitted maximal effect; actives are rising curves; nearly all actives have a fitted effect of over 50% in size
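A cell-based growth assay was used: compounds that relieve NS1-induced slow growth of budding yeast raise OD600. Assay medium was yeast nitrogen base with ammonium sulphate and -URA supplement, pH 6.0, with 2% galactose.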
Cycloheximide cs: counter-screen hit for Shiga toxin inhibitors, cycloheximide. cell reporter, cycloheximide protein synthesis inhibition counterscreen. max response, %. 300,000 tested, 12% active. AID 2314; in the data active means max response mostly above about 13%, no sharp cut-off; inactive means mostly below about 14%; further: read at 38.3 µM for the half of the compounds with a filed dose; 0% is about no effect
SARS PLP yeast: inhibitors of SARS-CoV papain-like protease in yeast; S. cerevisiae expressing SARS-CoV PLpro, growth rescue; Potency, µM (titrated, usually from 32.9 µM), for the others: at the top dose activity, positive = growth rescue, usual class: activators; 330,000 tested, 0.19% active; further: potency means the concentration at half of the fitted maximal effect; 0% is about no effect; nearly all actives have a fitted effect of over 55% in size
* hit, by the source's call; ? = inconclusive; . = no result shown; + = active, no number; [ ] = dose if it differs, or a comment. This excerpt belongs to a sample that is enriched for hits. Unless noted, the call rests on the fitted dose curve.

SMILES | TbPYK inhibitor | LmPK inh | Shiga toxin inh | NS1 inh | Cycloheximide cs | SARS PLP yeast
CCCn1c(=O)c(-c2nc3ccccc3[nH]2)c(O)c2ccccc21 | 6% | -2% | 6 | . | 15 | -6%
CCN(CC)CCCN1C(=O)C(O)=C(C(=O)c2ccc(C)o2)C1c1ccco1 (configuration not stated) | . | . | . | 9% | . | .
COc1ccc(/C=C(\NC(=O)c2ccc(C)cc2)C(=O)NCCCN2CCOCC2)cc1OC | 5% | 4% | -6 | -1% | -1 | 1%
Cc1ccccc1CN1C(=O)c2ccccc2Sc2ccc(C(=O)OCc3ccco3)cc21 | -2% | . | . | . | . | .
Nc1nc(N2CCN(C(=O)c3ccco3)CC2)nc2ccccc12 | 4% | 0% | 67* | 5% | 28* | -13%
O=C(CN1CCCC1)Nc1ccc(-c2nc3cc(NC(=O)CN4CCCC4)ccc3o2)cc1 | 3% | 6% | 73* | -6%[9.22 µM] | 33* | 4%
Cn1c(=O)c(-c2cc(F)cc(F)c2)nc2cnc(Oc3ccccc3)nc21 | 2% | . | . | . | . | .
Cc1cc(C)nc(Nc2nc(C(N)c3ccccc3)cs2)n1 (configuration not stated) | 3% | . | . | . | . | .
Cc1nn(-c2nc3ccccc3s2)c(C)c1Oc1ccccc1O | 3% | 0% | 72* | -14% | 32* | -21%
O=C(Nc1cc([N+](=O)[O-])ccc1O)c1cccc([N+](=O)[O-])c1 | 5% | 0% | . | 3% | 6 | 0%
O=C(N/N=C/c1cc2c(cc1Br)OCO2)c1cc2ccccc2o1 | 1% | 0% | 12 | -10% | 20 | 2%
COc1cccc(-c2nc(-c3cccs3)no2)c1 | 1% | -18% | 57* | -7% | 43* | -2%
Cc1ccc(-c2nnc(COC(=O)c3cccs3)o2)cc1 | -11% | -4% | 80* | -46% | 54* | ?
O=C(Nc1ccc(-c2nc3ncccc3o2)cc1)c1ccc(Br)o1 | 4% | 2% | -28 | -3% | 9 | -20%
CC1CCCN(Cc2ccc(OCc3ccccc3)cc2)C1 (configuration not stated) | 1% | 7% | 77 | -12% | 22* | -7%
O=c1[nH]c(CN2CCN(S(=O)(=O)/C=C/c3ccccc3)CC2)nc2cc(Cl)ccc12 | 2% | 11% | -6 | 1% | -2 | 0%
O=C(CSc1nc2ccccc2s1)N1CCOCC1 | -4% | 1% | + | 6% | 29* | 2%
COc1ccc(NC(=O)N2CCCc3ccccc32)cc1 | -4% | -6% | 122* | -11% | 18* | -7%
O=C(Nc1ccn(Cc2ccccc2)n1)c1ccc2c(c1)OCO2 | 2% | -4% | 42* | -9% | 24* | -1%
CC(C)NC(=O)C1CCN(c2nc3ccccc3nc2C(F)(F)F)CC1 | -9% | . | . | . | . | .
CCCCCn1cnnc1SCC(=O)c1c(N)n(C2CC2)c(=O)[nH]c1=O | -4% | . | . | . | . | -3%
CSC1=N/C(=C/c2cccnc2)C(=O)N1Cc1ccc(Cl)cc1 | -1% | -4% | -12 | 1% | 44* | 0%
COC(=O)c1cc2ccsc2n1Cc1cc(=O)n2ccccc2n1 | -5% | 2% | 74* | -31% | 28* | 5%
S=C(Nc1ccc(Oc2ccccc2)cc1)N1CCOCC1 | 1% | -2% | 25 | -9% | 12* | -4%
Cc1ccccc1OCCCN1CCOCC1 | 6% | -1% | 37 | 1% | 7 | -2%
SMILES | TbPYK inhibitor | LmPK inh | Shiga toxin inh | NS1 inh | Cycloheximide cs | SARS PLP yeast
COCCNC(=O)c1ccc(S(=O)(=O)N2CCCc3ccccc32)cc1 | 0% | -2% | 74* | 2% | 29* | 1%
Cc1ccc(F)c(CNC(=O)C2CCC(=O)N(Cc3ccccn3)C2)c1F (configuration not stated) | -8% | 1% | 20 | 21% | 7 | ?
COc1ccc(NC(=O)CSc2nncc3ccccc23)cc1 | -2% | 0% | -12 | . | 20 | -4%
N/C(=N\OC(=O)c1cc(Cl)ccc1Cl)c1cccnc1 | 0% | 0% | 56 | -15% | 34* | 2%
O=C(CCc1nnc(Cc2ccc(-c3ccccc3)cc2)o1)N1CCCC1 | 2% | 2% | -17 | -1% | -3 | 0%
C1CCN(CC[C@@H]2CCCCN2)CC1 | . | . | . | -3% | . | .
O=C(Nc1nnc(S(=O)(=O)N2CCOCC2)s1)c1ccc(Cl)cc1 | 4% | -6% | 29 | 12% | -2 | -4%
CCOCC(=O)Nc1c(C(=O)Nc2ccc3c(c2)OCCO3)oc2ccccc12 | 2% | 0% | 126* | . | 37* | -1%
Cc1ccc(SCC(=O)Nc2ccc3oc(-c4ccc(F)cc4)nc3c2)cc1 | -2% | . | . | . | . | .
COC(=O)c1ccc(CNC(=O)Cn2cnc(C(=O)Nc3ccc(C)c(C)c3)n2)cc1 | 1% | . | . | . | . | -5%
Cc1csc(=Nc2ccccc2)n1C | -12% | -2% | 38 | . | 22* | 0%
Cc1cccc(CSc2ncc(CO)n2Cc2ccc(F)cc2)c1 | -1% | . | . | . | . | .
O=C(NCc1ccco1)C1CCN(c2nc3ccccc3n2Cc2ccccc2F)CC1 | 1% | 2% | 2 | -65% | 22* | 8%
O=C1/C(=C/c2ccccn2)SC(=S)N1c1cccc(O)c1 | 0% | 4% | 38* | 3% | 36* | 1%
COc1ccc(S(=O)(=O)Nc2cccc(-c3ccc(N4CCCC4)nn3)c2)c(OC)c1 | -21% | . | . | . | . | .
Cc1cccc(NC(=O)CSc2nc3ccc(NC(=O)c4ccccc4)cc3s2)c1 | 3% | . | . | . | . | .
CC1(C)[C@@H]2CC[C@]1(C)[C@@H](OC(=O)/C=C\c1ccccc1)C2 | . | . | . | -17% | . | .
CN(C)S(=O)(=O)c1cccc(-n2sc3ccccc3c2=O)c1 | 4µM* | -2% | 40 | . | 17 | -6%
Cc1ccc(CCNC(=O)c2ccc3c(Cl)c4c(nc3c2)CCCC4)cc1 | 3% | . | . | . | . | .
O=C(NCC(O)COc1ccc([N+](=O)[O-])cc1)Nc1ccccc1 (configuration not stated) | -3% | 8% | 34* | -2% | 30* | -1%
COCC(C)n1c(C)cc(C(=O)Cn2nc(C(=O)O)c3ccccc3c2=O)c1C (configuration not stated) | -6% | 1% | 55* | . | 28 | 4%
O=c1c2ccccc2cnn1Cc1n[nH]c(=S)n1-c1ccc(Cl)cc1 | ? | ? | 52* | 15% | 72* | 8%
O=C(Nc1ccc2oc(-c3cccnc3)nc2c1)c1cccnc1 | 2% | 6% | 34 | -1% | -2 | -2%
Cn1ccs/c1=N\C(=O)Nc1cccc(Cl)c1 | 2% | -29% | 71* | -7% | 42* | -4%
COC(=O)C[C@@H]1C[C@@H]2c3cc(NC(=O)NC4CCCCC4)ccc3O[C@@H]2[C@H](CO)O1 | 1% | . | . | . | . | .
O=C(NCCCCc1ccccc1)c1ccc(Br)cc1 | 0% | -4% | 56* | -39% | 38* | -6%

Compound activity from PubChem BioAssay.
